Data published in the supplement of paper PMC10338343.
± gives the standard deviation.

Tests used:
[1] = test system: MILI (PIWIL2) piRISC loaded with piRNA #1 (26 nt); assay: pre-steady-state target cleavage rate (min^-1); guide: piRNA #1 5'p-UGAGGUAGUAGGUUGUAUAGUAUCCA; higher = faster piRNA-guided slicing of the target; details: auxiliary factor: 500 nM mouse GTSF1
Outline: (§1)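 Using HEPES–potassium acetate buffer at 33 °C, 1 nM active affinity-purified piRISC with a single synthetic guide was mixed with 0.1 nM transcribed, DNA-blocked target RNA library for 0–8 or 0–960 min, with or without 500 nM GTSF1 partner protein. Uncleaved targets were sequenced and normalised to depth and to weakly complementary targets, and three trials were pooled with k3 capped at 0.0001 min^-1. A burst-and-steady-state fit gave the pre-steady-state cleavage rate.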

[2] = test system: EfPiwi piRISC loaded with piRNA #1 (26 nt); assay: pre-steady-state target cleavage rate (min^-1); auxiliary factor: 500 nM Ephydatia muelleri Gtsf1; guide: piRNA #1 5'p-UGAGGUAGUAGGUUGUAUAGUAUCCA; MIWI and MILI are mouse PIWI proteins and EfPiwi is from a freshwater sponge; tags in brackets are library labels; higher = faster piRNA-guided slicing of the target
Outline: as §1

Sequence	pre-steady-state target cleavage rate [1]	pre-steady-state target cleavage rate [2]
GGAGACCUAUGAUUACAACCUACUCACCUCA	0.00473 ± 0.0023	< 0.0001
GGAGACGAUACAAUACAACCAACUACCUCA	0.0105 ± 0.0027	0.0037 ± 0.0029
GGAGUGGAUACUAUACAACCGUACUACCUCA	0.00369 ± 0.0022	0.00658 ± 0.0027
GGAGUGGAUACUAUACAACCUACUACUCUCA	0.14 ± 0.012	0.00513 ± 0.0029
GGAGACCAUUCUAUACAACCUACUUCCUCA	0.0522 ± 0.0086	0.00372 ± 0.0035
GGAGACGAUACAAUACAACCUACUACCUGA	0.116 ± 0.015	0.0025 ± 0.0015
GGAGACCUUACUAUACAACGUACUACGUCA	0.00879 ± 0.0038	0.00267 ± 0.0018
GGAGAGGAUACUAUAGAACCUACUAGCUCA	0.00752 ± 0.0035	0.00254 ± 0.0018
GGAGACCAUACUAUUCAACCUACUAGCUCA	0.11 ± 0.019	0.00459 ± 0.0044
GGAGUGGAUACGAUACAACCUACUACCUCA	0.176 ± 0.011	0.0121 ± 0.0053
GGAGACGAUACUAUACAACCUGCUACCUCA	0.0677 ± 0.008	0.128 ± 0.046
GGAGAGGAUACUAACAACCUACUACCUCA	0.181 ± 0.013	0.00812 ± 0.0046
GGAGACCUAACUAUACAACCUACUGCCUCA	0.102 ± 0.024	0.0364 ± 0.015
GGAGAGGAUACUAUAGAACCUACUACCACA	0.0636 ± 0.0099	0.00261 ± 0.0014
GGAGAGGAUACUAUAGAACCUACUACGUCA	0.0326 ± 0.0058	0.00228 ± 0.0021
GGAGUGGAUACUAUACAACCAACUACGUCA	0.00435 ± 0.0018	0.00367 ± 0.0011
GGAGAGCAUUCUAUACAACCUACUACCUCA	0.156 ± 0.013	0.0192 ± 0.01
GGAGACCUAUGGAUACAACCUACUACCUCA	0.0189 ± 0.0046	0.00946 ± 0.005
GGAGAGGAUACAAUACAACCUUCUACCUCA	0.0148 ± 0.003	0.00307 ± 0.0023
GGAGAGGAUACUUUACAAGCUACUACCUCA	0.149 ± 0.014	0.00384 ± 0.0021
